Assay outcomes as filed in PubChem.
An excerpt weighted towards active compounds, which were near 12% of everything screened.
Sfp inh – inhibitors of Bacillus subtilis Sfp phosphopantetheinyl transferase; Q9F4F7; Biochemical Sfp PPTase activity, qHTS; Potency, µM, for inactives: largest response in the series, negative = inhibition, most hits filed as inhibitors; hit rate 3.5% among 310,000;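 further: the enzyme is Sfp with the accession as filed and its product quenches rhodamine fluorescence; 0% = enzyme reaction without inhibitor and -100% = no enzyme wells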
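Compounds were incubated with enzyme (final 15 nM) for 15 min at room temperature before substrate addition started the reaction. Fluorescence at 525 nm excitation, 598 nm emission was recorded immediately and after 30 minutes.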
HP1b chromo inh – blocks HP1-beta chromodomain binding to methylated histone tails. AlphaScreen HP1-beta / biotin-H3K9me3 peptide binding. Potency, µM (highest dose often 114 µM), without a hit: at the highest dose activity change, negative = inhibition, actives largely listed as inhibitors. hit rate 0.56% among 390,000. AID 540317; further: nearly all actives have a fitted effect of over 70% in size
Target sequence (P83916 whole entry, looked up): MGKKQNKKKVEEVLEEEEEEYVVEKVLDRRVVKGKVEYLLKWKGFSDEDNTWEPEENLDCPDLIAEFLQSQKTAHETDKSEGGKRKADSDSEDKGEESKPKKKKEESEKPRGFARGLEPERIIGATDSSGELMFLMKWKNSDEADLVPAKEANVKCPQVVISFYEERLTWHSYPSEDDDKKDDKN
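AlphaScreen: HP1-beta (50 nM) preformed 30 min with biotin-H3(1-18)K9me3 peptide (50 nM) in PBS pH 7.4, 0.01% Tween-20. Compound added for 30 min at RT, then streptavidin donor/nickel chelate acceptor beads (10 ug/mL) for 30 min.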
G9a inh – blocks human histone lysine methyltransferase G9a; Q96KQ7; G9a H3K9 monomethylation, AlphaScreen, 2 h; Potency, µM (titrated, usually from 102 µM), without a hit: at the highest dose activity, negative = inhibition, most hits filed as inhibitors; hit rate 8.8% among 350,000; further: on the % scale 0 is the no-effect control and ±100 the full control effect; nearly all actives have a fitted effect of over 75% in size
Target sequence (Q96KQ7 913-1193 limits assumed): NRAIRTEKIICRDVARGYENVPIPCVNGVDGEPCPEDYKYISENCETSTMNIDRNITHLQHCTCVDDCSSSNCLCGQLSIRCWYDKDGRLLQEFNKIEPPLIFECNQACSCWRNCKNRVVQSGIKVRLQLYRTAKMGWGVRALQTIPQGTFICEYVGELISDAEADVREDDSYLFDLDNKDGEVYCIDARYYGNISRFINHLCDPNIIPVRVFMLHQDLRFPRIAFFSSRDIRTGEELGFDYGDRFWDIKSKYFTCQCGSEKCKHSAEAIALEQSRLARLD
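Compounds were preincubated with 20 nM G9a for 15 min, after which biotinylated H3K9 peptide (500 nM) and SAM (20 uM) started a 2 h room-temperature reaction. Monomethylated product was quantified by antibody-based AlphaScreen chemiluminescence.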
BAZ2B block – inhibitors of human BAZ2B bromodomain | hit rate 4.4% among 360,000 | AlphaScreen BAZ2B-H3K14Ac peptide displacement | AID 504333 | Q9UIF8 | Potency, µM (series often up to 114 µM), inactives show at the highest dose activity change, negative = inhibition, hits mostly inhibitors; further: on the % scale 0 is the no-effect control and ±100 the full control effect; nearly all actives have a fitted effect of over 60% in size
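AlphaScreen displacement of biotin-H3(5-23)K14Ac peptide (50 nM final) from BAZ2B (50 nM final) in PBS pH 7.4, 0.01% Tween-20; complex preformed 30 min RT, then compounds (top 110 uM) 30 min RT, beads 20 min dark.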
JMJD2A Tudor inh – inhibitors of human JMJD2A Tudor domain; O75164; AlphaScreen JMJD2A-Tudor / H3K4me3 peptide binding; Potency, µM (top dose mostly 114 µM), for inactives: at the top dose activity change, negative = inhibition, most hits filed as inhibitors; hit rate 4.4% among 390,000; AID 504339; further: on the % scale 0 is the no-effect control and ±100 the full control effect; nearly all actives have a fitted effect of over 50% in size
* marks the source's active call; other numbers are inactive results; ? = inconclusive; . = not tested or not shown; ! = not active in a repeat; [ ] = dose if it differs, or a comment. The call rests on the fitted dose curve; in most records, active means well fitted curve in the direction sought with a large enough effect; inconclusive means small, poorly fitted or top-dose-only effect, or another doubt; inactive means no such curve, though single readings can be large; an effect the other way counts as inactive or inconclusive. Potency means the concentration at half of the fitted maximal effect.

SMILES	Sfp inh	HP1b chromo inh	G9a inh	BAZ2B block	JMJD2A Tudor inh
O=c1[nH][nH]cc1C=Nc1ccccc1O	12%	50%	65%[12.7 µM]	40µM*	-25%
COc1ccc(NC(=O)C2(S(=O)(=O)c3ccc(C)cc3)CC2)c(OC)c1	.	34%	-4%[59 µM]	-7%	-9%
COCCn1c(=O)c(-c2cc(F)cc(F)c2)nc2cnc(N(C)C)nc21	12%	.	3%[0.501 µM]	.	.
CC12C=C(/C=C/C=C/c3ccco3)C(C)(C1)C(/C=C/c1ccco1)CC2=O (stereo not given)	-27%	.	.	.	.
COc1cc(CNc2ccc(O)cc2)cc(Br)c1OCc1ccccc1	22µM*	?	25µM*	40µM*	45µM*
Cc1ccc(OCC(=O)N/N=C\c2ccc(C)o2)c(C)c1	3%	41%	-11%[12.7 µM]	-9%	-5%
Cc1occc1-c1n[nH]c(=S)n1CC(C)C	-8%	-8%	4.5µM*	8%	5µM*
CCc1[nH]nc(C(=O)NC2CCCN(Cc3ccccc3F)C2)c1C (stereo not given)	15%	54%	-1%	-11%	-12%
COC(=O)[C@@]1(Cc2ccc(OC)cc2)[C@H]2c3cc(C(=O)N4CCCC4)n(Cc4ccc(C)o4)c3C[C@H]2CN1C(=O)c1ccccc1	?	.	79µM*	40µM*	.
Cc1ccc(-c2noc(C3CCN(S(=O)(=O)c4ccc5c(c4)OCCO5)CC3)n2)o1	8%	5%	16µM*	-6%	-13%
COc1ccc(S(=O)(=O)NCc2ccc(C(=O)NCc3ccccc3)cc2)cc1	.	36%	-18%[59 µM]	.	-12%
CN=c1scc(C)n1/N=C/c1cc(Br)c(O)c(OC)c1	-14%	-19%	7.9µM*	40µM*	?
Cc1cccc(OCC(=O)Nc2ccccc2C(=O)OCc2cc(=O)n3nc(C4CC4)sc3n2)c1	.	27%	3%[59 µM]	-4%	-1%
Cc1oc2c(c1C(=O)NCc1ccccc1F)C1=NCCN1C=N2	.	-4%	7%[59 µM]	-3%	-16%
Cc1ccc(NC2=C(Cl)C(=O)OC2OC(=O)c2ccco2)cc1C (stereo not given)	-15%	30%	0%[59 µM]	-4%	-9%
CCn1c2ccccc2c2cc(CN3CCN(Cc4ccc(OC)c(OC)c4)CC3)ccc21	.	?	?	45µM*	4.5µM*
O=C(O)C12CC3CC(C1)CC(n1ncc(NCc4ccco4)c(Cl)c1=O)(C3)C2	35µM*	14%	79µM*	-2%	-5%
NC1(C(=O)O)CC(C(=O)O)C1 (stereo not given)	50µM*	.	4%[59 µM]	.	.
CN(C)c1ccc(NC(=O)/C=C/c2ccccc2Cl)cc1	1%	-20%	1.1µM*	-7%	-28%
CC(C)CC(NC(=O)NC(CCC(=O)O)C(=O)O)C(=O)O (stereo not given)	-5%	.	.	.	.
CCc1ccc(-c2nc(CSCC(=O)N3CCN(c4ccccn4)CC3)c(C)o2)cc1	-8%	-17%	52%[59 µM]	50µM*	?
CC(Sc1n[nH]c(-c2cccs2)n1)C(=O)Nc1ccc(C(N)=O)cc1 (stereo not given)	.	42%	-20%[59 µM]	-5%	2%
Cc1ccc(C2CC(=O)Nc3c2c(C)nn3-c2nc(C)cc(C)n2)c(C)c1 (stereo not given)	.	67%	3%[59 µM]	-23%	-8%
O=C(Nc1ccc(N2CCN(c3ccc(F)cc3)CC2)c(C(=O)O)c1)c1cccs1	.	47%	6%[59 µM]	5%	-14%
COc1cc(/C=N/Nc2ccc([N+](=O)[O-])cc2S(=O)(=O)N2CCOCC2)cc(OC)c1OC	16%	51%	?	0%	8%
SMILES	Sfp inh	HP1b chromo inh	G9a inh	BAZ2B block	JMJD2A Tudor inh
COC(=O)C1=C(C(=O)OC)[C@@H]2N(C)c3ccc(OC)cc3[C@@]23C[C@@H](C(=O)OC)N(C(=O)C2CCC2)C3=N1	10%	?	?	11µM*	25µM*
CC(C)CC(OC(=O)c1cccs1)C(=O)NCc1ccco1 (stereo not given)	?	-23%	13µM*	-19%	-18%[57.1 µM]
CC(C)c1ccccc1OCCCCN1CCCCC1	.	36%	.	.	-4%
CCCCOc1cccc(NC(=O)c2cccc(C(=O)Nc3cccc(OCCCC)c3)c2)c1	.	11%	-31%[59 µM]	-9%	-19%
Cc1cccc(Nc2nc(-c3ccc4c(c3)OCCO4)cs2)c1	-12%	-35%	7.9µM*	50µM*	?
COC(CNC(=O)c1ccc2c3c(onc13)-c1ccccc1C2=O)OC	18µM*	?	28µM*	?	50µM*
CC(=O)OCC1=C(C(=O)O)N2C(=O)[C@@H](NC(=O)CSc3ccncc3)[C@H]2SC1	.	?	16µM*!	45µM*	18µM*
O=C(CSc1ncccn1)N1CCN(C(c2ccccc2)c2ccccc2)CC1	-1%	-1%	5.6µM*	-7%	-19%
N#CC(c1nc2ccccc2nc1N1CCCC1)S(=O)(=O)c1cccs1 (stereo not given)	50µM*	-4%	13µM*	-30%	?
Cn1nnnc1Sc1ncnc2scc(-c3cnc(N)nc3)c12	.	.	.	.	-14%
CCOc1ccc(S(=O)(=O)NCCc2sc3nc(-c4ccc(F)cc4)nn3c2C)cc1	.	36%	5%[59 µM]	-1%	-4%
CN(C)CCCNC(=O)/C(=N\O)c1ccccc1	20%	50%	56µM*	-22%	-3%[57.1 µM]
O=C1CS/C(=N/N=C\c2ccn[nH]2)N1	56µM*	17%	.	50µM*	-21%
C=C(CN(C)C)C(=O)c1cc(C)ccc1C	.	35µM*	.	.	89µM*
Cc1ccccc1Cn1c(SCc2ccc(C(=O)NCc3cccs3)cc2)nc2ccncc21	.	82%	-34%[59 µM]	16%	-23%
CCOC(=O)CNC(=O)c1ccc2[nH]c3ccccc3c2c1	2%	11%	7%	-14%	-11%
CCN1CCN(c2ccc(S(=O)(=O)N3CCCCC3)cc2NC(=O)Cc2ccccc2)CC1	.	-8%	6.3µM*	-8%	?
O=C(CSc1ccsc1[N+](=O)[O-])NCc1ccccc1	2%	5%	50µM*	?	-33%
O=C1C2=C(C(=O)c3ccccc31)C1O[C@](c3ccsc3)(Cc3c1ccc1ccccc31)O2	-22%	.	-45%[2.33 µM]	11µM*	.
